According to the supplement of paper PMC9446081:
± gives the standard deviation of the averaged measurements.

Columns and labels:
Assay in all cases: relative enzymatic activity vs untreated control (fraction); higher = less inhibition
Conditions in all cases: 100 µM; incubation time: 2 h at 37 C
[1] = test system: DNA gyrase
Description: (§1)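 In vitro enzymatic inhibition assays (ProFoldin kits) for 12 purified essential E. coli enzymes or complexes, each treated with 218 active antibacterial compounds at 100 µM for 2 h at 37°C. Read-outs were fluorescence or absorbance (phosphate detection, dye binding), converted to activity via standard curves and expressed relative to untreated DMSO controls.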

[2] = target: DNA helicase (UniProt P0ACB1)
Description: as §1

[3] = target: DNA ligase (UniProt B1XA82)
Description: as §1

[4] = target: DNA polymerase (UniProt P10443)
Description: as §1

[5] = target: DNA primase (UniProt P0ABS7)
Description: as §1

[6] = target: GlmU (UniProt A7ZTU1)
Description: as §1

[7] = target: Guanlyate kinase (UniProt Q0TBG1)
Description: as §1

[8] = target: MurA (UniProt Q3YX52)
Description: as §1

[9] = test system: RNA polymerase
Description: as §1

Chain of DNA polymerase (P10443 whole entry): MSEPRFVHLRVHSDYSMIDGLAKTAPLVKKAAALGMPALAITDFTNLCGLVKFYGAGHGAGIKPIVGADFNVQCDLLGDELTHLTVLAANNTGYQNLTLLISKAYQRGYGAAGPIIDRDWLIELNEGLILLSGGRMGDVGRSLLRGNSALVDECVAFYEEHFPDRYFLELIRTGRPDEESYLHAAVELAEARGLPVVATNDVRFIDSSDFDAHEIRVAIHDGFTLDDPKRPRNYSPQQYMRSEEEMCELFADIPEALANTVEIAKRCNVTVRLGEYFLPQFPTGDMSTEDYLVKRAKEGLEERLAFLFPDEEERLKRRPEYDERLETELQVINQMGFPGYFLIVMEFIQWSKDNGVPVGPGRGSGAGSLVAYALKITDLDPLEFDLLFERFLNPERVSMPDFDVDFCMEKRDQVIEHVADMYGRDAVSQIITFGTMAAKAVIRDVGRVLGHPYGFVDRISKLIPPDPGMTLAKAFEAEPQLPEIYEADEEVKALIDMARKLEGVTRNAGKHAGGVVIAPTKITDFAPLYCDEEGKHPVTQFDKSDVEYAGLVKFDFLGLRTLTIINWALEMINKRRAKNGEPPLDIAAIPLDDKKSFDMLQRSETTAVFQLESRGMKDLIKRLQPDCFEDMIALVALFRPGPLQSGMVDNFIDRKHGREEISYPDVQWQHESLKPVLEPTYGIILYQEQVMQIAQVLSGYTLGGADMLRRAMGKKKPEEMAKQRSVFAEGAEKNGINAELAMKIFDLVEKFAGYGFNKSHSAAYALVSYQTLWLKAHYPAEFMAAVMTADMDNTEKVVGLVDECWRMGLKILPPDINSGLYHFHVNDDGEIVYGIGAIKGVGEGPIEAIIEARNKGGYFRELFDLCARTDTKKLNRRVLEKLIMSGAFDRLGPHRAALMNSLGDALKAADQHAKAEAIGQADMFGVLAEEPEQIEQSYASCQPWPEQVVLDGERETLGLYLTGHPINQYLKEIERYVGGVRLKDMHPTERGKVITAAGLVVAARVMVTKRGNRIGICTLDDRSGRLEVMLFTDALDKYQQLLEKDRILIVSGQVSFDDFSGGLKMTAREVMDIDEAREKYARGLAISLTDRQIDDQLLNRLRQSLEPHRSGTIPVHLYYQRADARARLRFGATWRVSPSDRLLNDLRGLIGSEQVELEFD
Chain of DNA helicase (P0ACB1 whole entry): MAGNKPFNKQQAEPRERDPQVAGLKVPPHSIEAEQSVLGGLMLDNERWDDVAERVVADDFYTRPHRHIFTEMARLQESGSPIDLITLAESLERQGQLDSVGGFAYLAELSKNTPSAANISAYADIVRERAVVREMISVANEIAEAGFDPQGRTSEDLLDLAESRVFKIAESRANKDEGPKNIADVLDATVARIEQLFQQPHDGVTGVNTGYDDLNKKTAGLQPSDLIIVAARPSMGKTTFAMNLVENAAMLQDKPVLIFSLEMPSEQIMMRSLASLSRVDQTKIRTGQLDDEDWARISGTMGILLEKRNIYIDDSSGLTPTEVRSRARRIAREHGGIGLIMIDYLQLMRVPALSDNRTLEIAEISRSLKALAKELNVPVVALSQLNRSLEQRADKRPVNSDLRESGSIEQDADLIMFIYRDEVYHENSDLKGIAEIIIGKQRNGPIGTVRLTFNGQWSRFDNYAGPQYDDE
Chain of Guanlyate kinase (Q0TBG1 whole entry): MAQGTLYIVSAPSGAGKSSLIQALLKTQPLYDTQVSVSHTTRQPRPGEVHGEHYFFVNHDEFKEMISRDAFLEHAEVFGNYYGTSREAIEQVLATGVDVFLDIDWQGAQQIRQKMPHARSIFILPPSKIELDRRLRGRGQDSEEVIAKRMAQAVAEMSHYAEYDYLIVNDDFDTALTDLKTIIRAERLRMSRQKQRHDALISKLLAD
Chain of DNA primase (P0ABS7 whole entry): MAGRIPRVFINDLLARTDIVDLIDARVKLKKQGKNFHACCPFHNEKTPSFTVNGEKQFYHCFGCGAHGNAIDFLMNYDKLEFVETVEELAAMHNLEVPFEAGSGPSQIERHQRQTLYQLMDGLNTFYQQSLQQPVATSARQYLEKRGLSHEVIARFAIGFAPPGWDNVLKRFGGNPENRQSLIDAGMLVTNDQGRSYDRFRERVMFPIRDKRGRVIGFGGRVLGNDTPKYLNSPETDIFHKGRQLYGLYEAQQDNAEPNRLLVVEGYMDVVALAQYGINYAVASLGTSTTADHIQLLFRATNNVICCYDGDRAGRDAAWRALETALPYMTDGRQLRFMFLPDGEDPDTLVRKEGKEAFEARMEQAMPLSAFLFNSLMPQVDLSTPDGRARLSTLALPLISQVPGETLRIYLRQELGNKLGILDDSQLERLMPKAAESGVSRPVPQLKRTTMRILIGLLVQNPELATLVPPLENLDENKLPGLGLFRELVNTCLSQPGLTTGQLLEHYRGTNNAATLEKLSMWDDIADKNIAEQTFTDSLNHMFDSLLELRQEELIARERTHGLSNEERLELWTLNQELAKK
Chain of DNA ligase (B1XA82 whole entry): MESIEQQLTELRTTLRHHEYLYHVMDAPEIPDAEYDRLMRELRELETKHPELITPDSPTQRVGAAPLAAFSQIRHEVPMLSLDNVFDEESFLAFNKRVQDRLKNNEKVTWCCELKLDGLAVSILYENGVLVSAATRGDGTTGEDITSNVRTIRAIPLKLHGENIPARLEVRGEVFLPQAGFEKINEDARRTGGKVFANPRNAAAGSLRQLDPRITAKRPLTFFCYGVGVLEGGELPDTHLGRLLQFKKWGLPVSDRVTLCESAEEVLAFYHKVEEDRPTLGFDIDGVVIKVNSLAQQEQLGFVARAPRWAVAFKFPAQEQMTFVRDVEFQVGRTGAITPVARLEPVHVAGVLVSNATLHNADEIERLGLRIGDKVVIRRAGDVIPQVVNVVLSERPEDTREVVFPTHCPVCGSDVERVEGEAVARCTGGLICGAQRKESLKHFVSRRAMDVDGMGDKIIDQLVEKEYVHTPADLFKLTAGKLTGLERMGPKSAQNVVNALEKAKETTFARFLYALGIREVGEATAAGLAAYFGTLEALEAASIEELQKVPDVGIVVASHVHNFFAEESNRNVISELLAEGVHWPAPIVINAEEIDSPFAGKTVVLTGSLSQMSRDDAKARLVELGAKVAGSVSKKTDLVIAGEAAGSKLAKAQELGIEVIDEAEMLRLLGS
Chain of GlmU (A7ZTU1 whole entry, looked up): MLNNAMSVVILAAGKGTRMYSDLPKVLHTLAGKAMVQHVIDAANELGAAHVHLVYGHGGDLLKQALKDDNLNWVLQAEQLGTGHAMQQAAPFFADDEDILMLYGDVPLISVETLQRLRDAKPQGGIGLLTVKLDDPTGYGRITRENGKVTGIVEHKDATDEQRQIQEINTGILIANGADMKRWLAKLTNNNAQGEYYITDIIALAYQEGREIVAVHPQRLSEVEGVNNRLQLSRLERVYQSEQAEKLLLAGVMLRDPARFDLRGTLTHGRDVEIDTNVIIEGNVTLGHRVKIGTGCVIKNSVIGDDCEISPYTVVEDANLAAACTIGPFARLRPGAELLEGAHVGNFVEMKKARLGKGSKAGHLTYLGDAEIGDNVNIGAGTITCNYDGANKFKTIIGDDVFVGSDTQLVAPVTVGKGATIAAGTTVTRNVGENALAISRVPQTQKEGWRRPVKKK
Chain of MurA (Q3YX52 whole entry): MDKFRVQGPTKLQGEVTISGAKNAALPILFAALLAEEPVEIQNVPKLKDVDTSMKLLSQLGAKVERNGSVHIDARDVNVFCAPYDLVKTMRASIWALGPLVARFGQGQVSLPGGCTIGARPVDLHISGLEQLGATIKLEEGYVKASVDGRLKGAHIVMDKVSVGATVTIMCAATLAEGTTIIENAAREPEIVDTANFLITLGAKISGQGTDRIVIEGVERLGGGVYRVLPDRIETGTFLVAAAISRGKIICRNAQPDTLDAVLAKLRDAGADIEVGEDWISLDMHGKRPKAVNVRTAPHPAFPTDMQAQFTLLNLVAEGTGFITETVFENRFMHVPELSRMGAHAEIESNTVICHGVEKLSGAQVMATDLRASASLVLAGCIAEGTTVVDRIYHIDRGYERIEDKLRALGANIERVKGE

Row | Compound | relative enzymatic activity [1] | relative enzymatic activity [2] | relative enzymatic activity [3] | relative enzymatic activity [4] | relative enzymatic activity [5] | relative enzymatic activity [6] | relative enzymatic activity [7] | relative enzymatic activity [8] | relative enzymatic activity [9]
1 | CC(=O)[O][Hg][c]1ccccc1 | 0.0283 ± 0.04 | 0.415 ± 0.038 | 1.16 ± 0.04 | 0.285 ± 0.017 | 0.749 ± 0.28 | 0.987 ± 0.21 | 3.32 ± 0.43 | 0.474 ± 0.35 | 0.462 ± 0.044
2 | O=C1C=C2C(=CCOC2O)O1 (stereo unspecified) | 0.0893 ± 0.13 | 0.409 ± 0.021 | 1.08 ± 0.17 | 0.547 ± 0.19 | 0.632 ± 0.14 | 0.811 ± 0.21 | 1.09 ± 0.049 | 0.0624 ± 0.018 | 0.56 ± 0.17
3 | Cc1nc2c(=O)n(C)c(=O)nc-2n(C)n1 | 0.498 ± 0.2 | 0.6 ± 0.18 | 0.827 ± 0.053 | 1.04 ± 0.11 | 0.8 ± 0.023 | 0.927 ± 0.071 | 0.881 ± 0.045 | 0.131 ± 0.035 | 0.925 ± 0.15
4 | Oc1cc(Cl)ccc1Oc1ccc(Cl)cc1Cl | 1.04 ± 0.057 | 0.187 ± 0.1 | 0.856 ± 0.26 | 0.495 ± 0.69 | 0.839 ± 0.013 | 1.113 ± 0.0014 | 1 ± 0.059 | 0.846 ± 0.081 | 0.935 ± 0.17
5 | CN(C)[C@@H]1C(=O)[C@H](C(N)=O)C(=O)[C@@]2(O)C(=O)[C@@H]3C(=O)c4c(O)cccc4[C@@](C)(O)[C@H]3C[C@@H]12 | 0.891 ± 0.31 | 0.615 ± 0.21 | 0.943 ± 0.033 | 0.874 ± 0.1 | 0.801 ± 0.02 | 1.03 ± 0.011 | 0.846 ± 0.13 | 0.379 ± 0.13 | 0.7359 ± 0.0054
6 | CCCCCCCCCCCCCCCC[N+](C)(C)C.[Br-] | 1.21 ± 0.19 | 0.026 ± 0.0026 | 0.171 ± 0.036 | 0.0569 ± 0.0052 | 0.371 ± 0.042 | 0.235 ± 0.047 | 0.6144 ± 0.0056 | 0.0751 ± 0.018 | 0.162 ± 0.021
7 | CNC1C(O)C(OC2C(N)CC(N)C(OC3OC(C(C)O)C(O)C(O)C3N)C2O)OCC1(C)O (stereo unspecified) | 1.19 ± 0.12 | 0.447 ± 0.021 | 1 ± 0.031 | 1.37 ± 0.52 | 0.749 ± 0.25 | 0.973 ± 0.059 | 0.936 ± 0.045 | 0.77 ± 0.12 | 0.879 ± 0.05
8 | O=[N+]([O-])c1ccc(N(CCO)CCO)c2c1no[n+]2[O-] | 1.22 ± 0.18 | 0.793 ± 0.094 | 1.49 ± 0.15 | 0.69 ± 0.21 | 0.559 ± 0.099 | 0.935 ± 0.067 | 0.448 ± 0.049 | 0.106 ± 0.026 | 0.679 ± 0.032
9 | Cc1c(N)nc([C@H](CC(N)=O)NC[C@@H](N)C(N)=O)nc1C(=O)N[C@H](C(=O)N[C@@H](C)[C@H](O)[C@@H](C)C(=O)N[C@@H](C(=O)NCCc1nc(-c2nc(C(=O)NCCC[S+](C)C)cs2)cs1)[C@@H](C)O)[C@@H](O[C@H]1O[C@H](CO)[C@H](O)[C@@H](O)[C@H]1O[C@H]1O[C@H](CO)[C@@H](O)[C@H](OC(N)=O)[C@@H]1O)c1c[nH]cn1 | 0.0451 ± 0.064 | 0.749 ± 0.38 | 1.26 ± 0.078 | 0.485 ± 0.028 | 0.878 ± 0.06 | 0.998 ± 0.07 | 0.96 ± 0.12 | 0.863 ± 0.16 | 0.866 ± 0.032
10 | Cn1ncnc2c(=O)n(C)c(=O)nc1-2 | 0.373 ± 0.21 | 0.533 ± 0.13 | 1.08 ± 0.28 | 0.994 ± 0.056 | 0.758 ± 0.047 | 0.966 ± 0.021 | 0.88 ± 0.059 | 0.129 ± 0.027 | 0.587 ± 0.6
11 | CCCCCCCCCCCCCCCC[n+]1ccccc1.[Cl-] | 1.22 ± 0.054 | 0.0141 ± 0.0023 | 0.581 ± 0.2 | 0.0538 ± 0.0068 | 0.3763 ± 0.00042 | 0.16 ± 0.039 | 0.2 ± 0.092 | 0.0629 ± 0.0016 | 0.2601 ± 0.0012
12 | CCCCCCCCCCCCCCCC[n+]1ccccc1 | 1.17 ± 0.056 | 0.0233 ± 0.0026 | 0.134 ± 0.0094 | 0.0267 ± 0.011 | 0.341 ± 0.023 | 0.19333 ± 8.8e-05 | 0.0415 ± 0.016 | 0.0717 ± 0.02 | 0.617 ± 0.64
13 | O=[N+]([O-])C(Br)(CO)CO | 0.108 ± 0.15 | 0.618 ± 0.27 | 0.897 ± 0.11 | 0.327 ± 0.015 | 0.596 ± 0.031 | 0.198 ± 0.059 | 0.943 ± 0.084 | 0.0632 ± 0.019 | 0.348 ± 0.045
14 | CN(C)[C@@H]1C(=O)C(C(N)=O)=C(O)[C@@]2(O)C(O)=C3C(=O)c4c(O)cccc4[C@](C)(O)[C@H]3C[C@@H]12 | 1.15 ± 0.25 | 0.475 ± 0.031 | 1.06 ± 0.1 | 1.11 ± 0.24 | 0.753 ± 0.025 | 1.05 ± 0.084 | 0.836 ± 0.089 | 0.144 ± 0.0081 | 0.809 ± 0.1
15 | CC(=O)Oc1ccc(Cl)c2cccnc12 | 0.756 ± 0.36 | 0.577 ± 0.29 | 0.965 ± 0.18 | 1.09 ± 0.17 | 0.8364 ± 0.0049 | 0.987 ± 0.052 | 0.892 ± 0.12 | 0.873 ± 0.19 | 0.7397 ± 0.0065
16 | [O-][n+]1ccccc1[S][Zn][S]c1cccc[n+]1[O-] | 0.849 ± 0.41 | 0.647 ± 0.14 | 1.08 ± 0.083 | 1.1 ± 0.13 | 0.788 ± 0.27 | 1.03 ± 0.0055 | 1.06 ± 0.052 | 0.109 ± 0.033 | 0.954 ± 0.052
17 | CN[C@H]1C[C@@H](N)[C@H](O)[C@@H](O[C@@H]2O[C@H](CO)[C@H](O)[C@@H]3O[C@@]4(O[C@H]23)O[C@H]([C@@H](N)CO)[C@H](O)[C@H](O)[C@H]4O)[C@@H]1O | 0.984 ± 0.14 | 0.571 ± 0.16 | 0.95 ± 0.14 | 1.19 ± 0.24 | 0.883 ± 0.02 | 1.029 ± 0.0074 | 0.933 ± 0.098 | 0.86 ± 0.2 | 0.8209 ± 0.0048
18 | C[CH2][Hg][S]c1ccccc1C(=O)[O-].[Na+] | 0.069 ± 0.018 | 0.749 ± 0.37 | 1.12 ± 0.031 | 0.94 ± 0.3 | 0.649 ± 0.14 | 1.07 ± 0.093 | 1.03 ± 0.11 | 0.212 ± 0.01 | 0.959 ± 0.048
19 | CCn1cc(C(=O)[O-])c(=O)c2cc3c(cc21)OCO3.[K+] | 0.128 ± 0.074 | 0.576 ± 0.11 | 1.21 ± 0.081 | 1.08 ± 0.18 | 0.826 ± 0.033 | 0.959 ± 0.029 | 0.892 ± 0.14 | 0.798 ± 0.13 | 0.7827 ± 0.0058
20 | O=S(=O)(O)O.Oc1cccc2cccnc12 | 0.857 ± 0.31 | 0.653 ± 0.14 | 1.05 ± 0.1 | 1.34 ± 0.49 | 0.441 ± 0.18 | 0.987 ± 0.048 | 0.981 ± 0.14 | 0.768 ± 0.011 | 0.862 ± 0.094
21 | COP(=S)(OC)Oc1cc(Cl)c(Cl)cc1Cl | 1.01 ± 0.21 | 0.105 ± 0.011 | 0.991 ± 0.28 | 1.39 ± 0.45 | 0.737 ± 0.2 | 1.09 ± 0.043 | 1.07 ± 0.027 | 0.585 ± 0.13 | 0.851 ± 0.025
22 | CN1C(=O)[C@]23CC4=CC=C[C@H](O)[C@H]4N2C(=O)[C@@]1(CO)SS3 | 0.669 ± 0.11 | 0.55 ± 0.14 | 1.06 ± 0.038 | 0.477 ± 0.68 | 0.859 ± 0.019 | 0.992 ± 0.012 | 0.947 ± 0.12 | 0.309 ± 0.13 | 0.838 ± 0.12
23 | Cc1c(N)nc([C@H](CC(N)=O)NC[C@@H](N)C(N)=O)nc1C(=O)N[C@H](C(=O)N[C@@H](C)[C@H](O)[C@@H](C)C(=O)N[C@@H](C(=O)NCCc1nc(-c2nc(C(=O)NCCC[S+](C)C)cs2)cs1)[C@@H](C)O)[C@@H](O[C@H]1O[C@H](CO)[C@H](O)[C@@H](O)[C@H]1O[C@H]1O[C@H](CO)[C@@H](O)[C@H](OC(N)=O)[C@@H]1O)c1cnc[nH]1 | 0.0494 ± 0.07 | 0.504 ± 0.71 | 1.121 ± 0.005 | 0.911 ± 0.2 | 0.801 ± 0.0016 | 1.06 ± 0.057 | 1.03 ± 0.061 | 0.787 ± 0.087 | 0.875 ± 0.077
24 | CN(C)[C@@H]1C(=O)[C@@H](C(N)=O)C(=O)[C@@]2(O)C(=O)[C@H]3C(=O)c4c(O)ccc(Cl)c4[C@@](C)(O)[C@H]3C[C@@H]12 | 0.69 ± 0.15 | 0.484 ± 0.12 | 0.931 ± 0.077 | 0.474 ± 0.67 | 0.778 ± 0.016 | 1.01 ± 0.018 | 0.879 ± 0.079 | 0.617 ± 0.21 | 0.739 ± 0.086
